# In publication PMC4336329 (PLoS ONE, 2015):
# In all, about 310,000 compounds went through this assay and about 14,000 (4.5%) showed an effect of 50% or more. Effects have a minus sign here. The list comes from a sample in which strong results are over-represented; it also holds similar structures and randomly drawn compounds.
# Molecular target: human ether-à-go-go-related gene (hERG) potassium channel (human, UniProt Q12809)
# Experiment: primary screen, population patch clamp on CHO cells stably expressing hERG; higher = less effect of the substance
# 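Also: peak tail current of the secondary pulse compared with the same well before compound.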
# Sequence of human ether-à-go-go-related gene (hERG) potassium channel (Q12809 whole entry, looked up): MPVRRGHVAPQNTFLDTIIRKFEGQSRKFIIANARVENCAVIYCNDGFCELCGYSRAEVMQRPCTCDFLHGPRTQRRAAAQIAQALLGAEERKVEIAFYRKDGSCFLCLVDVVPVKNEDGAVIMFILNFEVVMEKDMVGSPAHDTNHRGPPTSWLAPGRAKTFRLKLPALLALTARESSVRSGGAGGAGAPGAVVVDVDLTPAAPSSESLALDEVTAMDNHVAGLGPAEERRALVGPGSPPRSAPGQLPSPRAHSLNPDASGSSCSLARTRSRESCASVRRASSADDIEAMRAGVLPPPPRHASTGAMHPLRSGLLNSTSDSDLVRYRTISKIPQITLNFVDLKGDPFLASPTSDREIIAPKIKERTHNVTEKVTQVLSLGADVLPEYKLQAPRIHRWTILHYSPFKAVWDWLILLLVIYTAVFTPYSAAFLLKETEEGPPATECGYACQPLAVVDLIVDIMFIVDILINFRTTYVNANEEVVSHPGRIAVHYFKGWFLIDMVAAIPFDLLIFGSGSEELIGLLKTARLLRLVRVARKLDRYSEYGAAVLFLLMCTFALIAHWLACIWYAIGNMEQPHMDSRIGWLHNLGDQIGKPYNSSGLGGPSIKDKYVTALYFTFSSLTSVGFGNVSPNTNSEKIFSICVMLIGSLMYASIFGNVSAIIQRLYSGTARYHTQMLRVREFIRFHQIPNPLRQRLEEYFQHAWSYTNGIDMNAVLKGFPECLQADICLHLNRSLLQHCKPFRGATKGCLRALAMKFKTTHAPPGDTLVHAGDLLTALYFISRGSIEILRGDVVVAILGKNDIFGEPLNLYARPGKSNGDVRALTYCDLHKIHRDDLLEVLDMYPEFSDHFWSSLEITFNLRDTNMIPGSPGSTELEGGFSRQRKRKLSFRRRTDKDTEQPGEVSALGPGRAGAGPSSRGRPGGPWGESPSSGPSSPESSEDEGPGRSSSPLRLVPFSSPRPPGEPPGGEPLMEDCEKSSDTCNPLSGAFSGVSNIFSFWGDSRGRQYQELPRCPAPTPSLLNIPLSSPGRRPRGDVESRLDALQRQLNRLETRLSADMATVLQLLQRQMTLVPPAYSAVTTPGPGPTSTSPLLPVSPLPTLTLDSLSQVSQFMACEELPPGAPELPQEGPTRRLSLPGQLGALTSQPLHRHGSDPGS
row,SMILES,"hERG current change (%, negative = inhibition) at 10uM [%]"
1,COc1ccc(/C=C/C(=O)NCC(=O)N2CCC(N(C)CCN3CCOCC3)CC2)cc1OC,14.7
2,CCOc1ccc(CC(=O)OCc2cc(=O)n3cc(Br)ccc3n2)cc1,-6.01
3,CCN(CC)S(=O)(=O)c1ccc(C)c(NC(=O)CN2CCN(Cc3ccccc3)CC2)c1.Cl,-69.1
4,O=C(Cn1[nH]c(=O)c2ccccc2c1=O)NC1CCN(Cc2ccccc2)CC1,0.791
5,O=C1CC(C(F)(F)C(F)(F)C(F)(F)F)=Nc2ccccc2N1,-15.1
6,Cc1nn2c(COc3ccc(NC(=O)c4ccccc4)cc3)nnc2c2ccccc12,4.38
7,O=c1nc2ccccc2c2n1CC(CN1CCN(C(c3ccccc3)c3ccccc3)CC1)N2 (stereo not drawn),-81.4
8,Cc1nc(C(=O)NNC(=O)c2ccc(Cl)cc2)c(C(F)(F)F)o1,7.36
9,NC(=O)c1c(-c2cccs2)csc1N,3.94
10,COc1ccc(CN2CCc3ccccc3C2)c(OC)c1,-28.4
11,Cc1ccc(C(=O)NCC2CCCO2)o1 (stereo not drawn),7.49
12,O=C(NCCCn1ccnc1)c1ccc(Cl)cc1,-2.72
13,CC(NC(=O)Nc1ccc(Cl)cc1)C1CCCO1 (stereo not drawn),7.05
14,Cc1ccc(C)c(N2CCN(CCCNC(=O)Cn3c(=O)c4cccn4c4cccnc43)CC2)c1,-59.6
15,CN1CCN(Cc2nc3ccccc3c(=O)n2Cc2nc(-c3ccc4ccccc4c3)cs2)CC1,-6.55
16,CCOc1cc(/C=C2/N=C(c3ccc4c(c3)OCO4)OC2=O)ccc1OC(C)=O,9.87
17,CCCCC(=Nc1ccc(N)cc1)C1=C(O)C(C(=O)OC)C(C)(C)CC1=O (stereo not drawn),-1.62
18,C=CCc1ccccc1OCC(O)CN(CC)CC.Cl (stereo not drawn),-30.5
19,COc1ccc(CNC(=O)C2CC(=O)N(C3CCCCC3)C2)cc1 (stereo not drawn),13.7
20,CC(C)c1ccc(S(=O)(=O)N2CCN(C(C)C(=O)NC3CCCC3)CC2)cc1 (stereo not drawn),-75.5
21,C=CCOc1ccc(CNCCc2ccc(S(N)(=O)=O)cc2)cc1.Cl,-81.4

row,SMILES,"hERG current change (%, negative = inhibition) at 10uM [%]"
1,COc1cccc(CNn2c(-c3cccc(C)c3)nc3ccccc3c2=O)c1,-9.77
2,c1ccc2sc(SCSc3nc4ccccc4s3)nc2c1,15.8
3,Cc1cc(NC(=O)CCC(=O)N(Cc2ccccc2)C(C(=O)NC2CCCC2)c2ccco2)no1 (stereo not drawn),-21.8
4,Cc1ccc(Sc2ccc(C(=O)N3CCOCC3)cc2[N+](=O)[O-])cc1,-32.3
5,CCOC(=O)c1ccc(Cl)c(S(=O)(=O)N2CCCC2)c1,23.8
6,COC(=O)CCCC(=O)N1CCC(CO)(CCc2ccccc2)CC1,-23.8
7,COCCCNC(=O)c1ccc(N(C)S(=O)(=O)c2ccc(OC)cc2)cc1,-20.6
8,O=S(=O)(CCSc1ccc(C(F)(F)F)cn1)c1ccc(Cl)cc1,13
9,COc1ccc2oc(C(=O)OCC(=O)N3CC(C)CC(C)C3)c(C)c2c1 (stereo not drawn),-56.1
10,COc1ccc(C(CNC(=O)c2cc3ccccc3cc2O)N2CCOCC2)cc1 (stereo not drawn),-3.36
11,CCCCN(C(=O)Cc1ccc(S(=O)(=O)N2CCOCC2)s1)c1c(N)n(CCCC)c(=O)[nH]c1=O,0.586
12,COc1ccc(F)cc1CN1CCN(C(=O)CCC(=O)Nc2nnc(C3CCCCC3)s2)CC1,-6.04
13,COc1ccc(NC(=O)CN2CCN(S(=O)(=O)c3ccc(Br)cc3)CC2)c(OC)c1,19.8
14,c1c(C2CCCCC2)n[nH]c1CN1CCCCC1,-53.9
15,COc1ccc(-c2cc(C)no2)cc1S(=O)(=O)NCCCN(C)Cc1ccccc1,-29.9
16,CC(=O)c1ccccc1NC(=O)COC(=O)C1CCCN1S(=O)(=O)c1ccccc1F (stereo not drawn),-0.476
17,O=c1c2ccccc2nc(-c2ccccc2)n1CCCN1CCOCC1,-20.4
18,COc1ccccc1CN1CCC(CNS(=O)(=O)c2cc(-c3cc(C)no3)ccc2C)CC1,-61.3
19,COc1ccc(S(=O)(=O)N2CCN(Cc3cccc([N+](=O)[O-])c3)CC2)cc1,-87.4
20,O=c1c2c3c(sc2nc2n1N=C(c1cccs1)CS2)CCCC3,5.12
21,COc1ccc(S(=O)(=O)NCC2CCCN(Cc3cn(C)nc3C)C2)cc1 (stereo not drawn),8.1

row,SMILES,"hERG current change (%, negative = inhibition) at 10uM [%]"
1,COc1ccc(NC(=O)C(=O)NCCN2CCN(C(=O)c3ccc(C)cc3)CC2)cc1,-75.4
2,CCOc1ccc2nc(N3CCCC(C(=O)NCC4CCCO4)C3)sc2c1 (stereo not drawn),-19.1
3,CCN(CC)CCN(C(=O)CCOc1ccccc1)c1nc2ccc(F)cc2s1.Cl,-8.61
4,O=C(NNc1cccc([N+](=O)[O-])c1)/C(=C\c1cccnc1)NC(=O)c1ccccc1,-30.6
5,Cl.NC(=O)c1c(NC(=O)Cc2ccccc2)sc2c1CCN(Cc1ccccc1)C2,7.96
6,CCn1ccnc1CN(C)C(=O)C1CCC(=O)N(Cc2cccc(F)c2)C1 (stereo not drawn),-11.9
7,CCOC(=O)c1sc2nc(C)nc(NC3CCC(O)CC3)c2c1C (stereo not drawn),2.9
8,COc1ccc(CNC(=O)C2CCCN(S(=O)(=O)c3ccc(-n4cnnn4)cc3)C2)cc1 (stereo not drawn),-8.97
9,COC(=O)[C@@]1(Cc2ccc(F)cc2)[C@H]2c3cc(C(=O)N4CCCC4)n(CCc4c[nH]c5ccc(OC)cc45)c3C[C@H]2CN1C(=O)c1ccccc1,3.92
10,CC(C)CN1CCC(CNC(=O)CCc2nnc(Cc3c[nH]c4ccccc34)o2)CC1,-1.27
11,O=C(NCc1ccco1)c1cccn2c(=O)c3sccc3nc12,-68.4
12,COC(=O)Cc1c(O)ccn(CCc2ccccc2)c1=O,51.2
13,Cc1ccc(-c2nnc(SCC(N)=O)nc2-c2ccc(C)cc2)cc1,-24.2
14,CC(=O)N(CC1CCCO1)c1nnc(-c2cnccn2)s1 (stereo not drawn),12.8
15,O=C(Nc1ccc(C(=O)N2CCN(c3ccccc3)CC2)cc1)C1=CSCCO1,-39.8
16,CCOC(=O)c1[nH]c(C)c(C(=O)N(C)C)c1C,4.87
17,CCc1nnc(NC(=O)CSc2ccc(-c3nc4ccccc4[nH]3)cn2)s1,5.82
18,CNC(=S)N/N=C/c1ccccc1OCC(=O)O,18.4
19,COC(=O)c1ccc(CN2CCC(n3nccc3NC(=O)C3CCCC3)CC2)cc1,-67.7
20,COc1ccccc1CN1CC(C(=O)NCCCc2ccc(F)cc2)CCC1=O (stereo not drawn),-41
21,Cc1cc(N2CCC(C(=O)N3CCN(c4cccc(C)c4C)CC3)CC2)n2ncnc2n1,-68.7

row,SMILES,"hERG current change (%, negative = inhibition) at 10uM [%]"
1,O=C(NCCN1CCN(c2ccccc2)CC1)Nc1cccc(Cl)c1,-55.7
2,COc1ccc(CC(=O)Nc2c(C(=O)N3CCN(c4ccccc4OC)CC3)oc3ccccc23)cc1OC,-24.4
3,Cc1c(CCO)c(=O)[nH]n1C(=O)c1c(F)cccc1F,-1.76
4,COc1ccc(C2CC3(CC(C)(C)NC(=S)N3)Oc3cc(O)cc(C)c32)cc1 (stereo not drawn),14.6
5,Cc1ccc2[nH]c(=O)c(CN(CCCN3CCOCC3)C(=O)Nc3ccc(Cl)cc3)cc2c1,-71.7
6,Cc1ccc(CN2CCN(Cc3ccc(OCCO)cc3)CC2CCO)o1 (stereo not drawn),1.29
7,CCOC(=O)c1cccc(NC(=O)CNC(=O)C2CCCCC2)c1,-3.8
8,CCOC(=O)c1ccc2c(c1)nc(-c1ccc(F)cc1)c1nccn12,5.55
9,Cn1c(-c2ccccc2)cc2ccccc21,9.39
10,c1ccc(CCn2nnnc2C(c2cccnc2)N2CCN(c3nc4ccccc4s3)CC2)cc1 (stereo not drawn),-58.7
11,O=C(Cc1ccccc1F)OCN1C(=O)c2ccccc2C1=O,21.5
12,CCn1c(SCC(=O)Nc2ccccc2C)nnc1-c1ccccc1O,1.99
13,O=C(Nc1cccc(Cl)c1)N1CCC(CO)(CCOc2ccccc2)CC1,-58.6
14,CC1(C)CC(=O)C(CC2=C(N)CC(C)(C)CC2=O)=C(N)C1,4.6
15,CN(C)CCCC1Sc2ccccc2Sc2ccccc21.O=C(O)C(=O)O (stereo not drawn),-56.1
16,CCOC(=O)CSc1nc(NCc2ccco2)c2ccccc2n1,-56.1
17,C=C(C)COc1ccc(-c2[nH]ncc2Oc2ccccc2OCC)c(O)c1,4.65
18,Cn1c(/C(C#N)=C/c2ccc(-c3ccc(S(N)(=O)=O)cc3)o2)nc2ccccc21,-38.1
19,Cc1ccc(CN2CCCCC2C(=O)Nc2ccc(Oc3cccnc3)cc2)o1 (stereo not drawn),-19.4
20,Cn1c(SCCCC(=O)c2ccccc2)nnc1-c1ccncc1,-42.9
21,CC(C)CN(C(=O)COC(=O)c1ccc([N+](=O)[O-])o1)C1CCS(=O)(=O)C1 (stereo not drawn),-31.8
